Structures are written as SMILES. Screen size: about 360,000 compounds; about 1,800 (0.5%) were called active. The entries come from a sample that favours actives as a whole. A number with no mark means an inactive call.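 How the source made its calls: active means interference check ratio from 0.5 to 1.5 plus GFP to RFP signal ratio inhibition reaching or exceeding a fixed threshold (cut at about 30% in these data, passing the limit was not always enough); inactive means the rest.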

The assay in a line: gst-4 reporter inhibition in live C. elegans – whole organism, uHTS, GFP/RFP fluorescence ratio, strain VP596, SKN-1 inhibitor project, primary screen (AID 624304). Conditions: C. elegans VP596 Pgst-4::GFP/RFP ratio, acrylamide-induced, 24 h; at 21.8 µM; stronger effect = higher value.
As for `COc1cccc(-c2cc3nc(NCc4ccccc4OC)n(C)c(=O)c3s2)c1`, the inhibition was -2.32%.
As for `NC(=O)C1(Nc2ccc(-c3ccccc3)cc2)CCCC1`, the figure is 13.2%.
With `O=C(C1CCN(S(=O)(=O)c2cnc[nH]2)CC1)N1CCN(Cc2ccc3c(c2)OCO3)CC1` the figure was 17.4%; with `CC(=O)Nc1cccc(OCC(=O)/C=C2\N(C)c3ccccc3C2(C)C)c1`, 45.5% (active); with `N#Cc1ccc(OCC(=O)Nc2nc(-c3ccccn3)cs2)cc1`, 0.752%.
With `CCCCC1=CC2=CC(=O)C(C)(OC(=O)CC)C(=O)C2=CN1CCCOC(C)C` (stereo unspecified) the figure was 19.4%; with `C=CCn1c(CC(=O)Nc2cccc(OC)c2)nnc1SCC(=O)NC1CCCCC1`, 37.9% (active).
`Cc1ccc(-c2ccnc3nc(Sc4ncc(C(F)(F)F)cc4Cl)nn23)cc1`: the inhibition was 41.4% (active).
Consider `CC(C)C1CCN(C(=O)C2CCC(=O)N(C3CCCCCC3)C2)CC1` (stereo unspecified), for which the inhibition was -2.6%.
With `Fc1cccc2ncnc(OCc3ccccc3)c12` the figure was 3.79%; with `Clc1ccc(Nc2ccc3ccccc3n2)cc1`, 47.2% (active).
As for `Fc1ccc(COc2cccc(-c3n[nH]c(=S)o3)c2)cc1`, the inhibition is -1.11%.
As for `C=CCC1(C(=O)N(C)Cc2ccccc2)CCN(C(=O)OC(C)(C)C)CC1`, the inhibition is 4.4%.
With `CC(=O)Nc1ccc(NC(=O)[C@@H](NC(=O)c2cccc(C)c2)C(C)C)cc1` the figure was 12.9%; with `COc1ccc(Cc2nnc(NC(=O)c3cc(OC)c(OC)c(OC)c3)s2)cc1OC`, -13.7%; with `CCC(C)NC(=O)c1ccccc1NC(=O)c1ccccc1N(C)S(C)(=O)=O` (stereo unspecified), -2.01%.
With `Cc1ccc(NC(=O)NC(=O)CSc2nnc(-c3ccc(OC(F)F)cc3)n2N)c(C)c1` the figure was 1.8%.
With `COc1ccc(N2CCN(C(=O)CCNC(=O)c3ccc(Br)cc3)CC2)cc1` the figure was 4.57%.
With `Cc1ccc(C(NC(=O)C2CCN(CCOc3ccc(Cl)cc3Cl)CC2)c2ccccn2)cc1` (stereo unspecified), the inhibition was -6.91%.
As for `CCC(C)NC(=O)c1cc(Cl)ccc1OC` (stereo unspecified), the figure is 3.09%.
As to `O=C(O)/C(=C/c1cccnc1)NC(=O)c1ccccc1`, the inhibition is 0.0898%.
With `CCCCCCCC(=O)OC(CN1CCCCCC1)CN1CCCC1=O` (stereo unspecified) the figure was 0.0276%.
As for `Cn1nnc2cc(C(=O)NCCC3=CCCCC3)ccc21`, the figure is 35.4% (active); as for `COc1cccc(C2SCC(=O)N2c2cccc(C)c2)c1OC` (stereo unspecified), 2.8%; as for `Cn1c(CC(=O)Nc2ccc(F)cc2)nnc1SCC(=O)NC1CCCCC1`, 7.79%.
As for `C=C(C)c1cccc(C(C)(C)NC(=O)N2CCN(c3ncccn3)CC2)c1`, the figure is 36.7% (active).
As for `CCOC(=O)C1=C(C)NC2=C(C(=O)CC(C)(C)C2)C1c1ccsc1` (stereo unspecified), the inhibition is 1.51%.
On to `COc1ncnc2c1N=C1CC(C)(C)CC(N)=C1S2`, for which the inhibition was 46.6% (active).
With `COc1ccccc1Cn1c(C)nnc1-c1cnn(C)c1N` the figure was 10.4%; with `Oc1cccc2cc(-c3ccncc3)cnc12`, -1.84%; with `CCOC(=O)[C@]12CCCC=C1N(CCC1=CCCCC1)C(=O)[C@H](CC(=O)N1CCOCC1)C2`, 6.43%.
With `CCOC(=O)/C=C/c1ccc(C(F)(F)F)cc1S(=O)(=O)NC(C)(C)C` the figure was 3.66%; with `O=C(CCS(=O)(=O)c1cccc2nsnc12)N1CCN(c2ccccc2F)CC1`, 47.3% (active); with `CCc1c(SCCC(=O)O)nc2ccccc2c1C`, -7.29%.
As for `CCOc1cc2[nH]c(=O)n(CCC(=O)NCc3ccc(OC)cc3)c(=O)c2cc1OCC`, the figure is -1.79%.
With `O=C(NC(=S)Nc1ccc(S(=O)(=O)Nc2ncccn2)cc1)c1cccc(Br)c1`, the inhibition was -6.45%.
As for `CC1CCN(c2ccc([N+](=O)[O-])c(SCCO)c2)CC1`, the figure is 13.8%.
With `O=C(NC(c1ccc(Cl)cc1)c1cnccn1)C1CCN(Cc2ccc(Cl)cc2)CC1` (stereo unspecified) the figure was -1.18%; with `O=C(CSc1nnc(-c2ccco2)o1)NCC(=O)c1ccccc1`, -0.628%.
As for `O=C(NCc1cccnc1)c1nc(-c2cccs2)no1`, the figure is 7.29%.
Take `CCC(Cc1ccccc1)NS(=O)(=O)c1ccc2c(c1)NC(=O)CS2` (stereo unspecified): the inhibition was -5.64%.
Turning to `CCCCSc1[nH]c(=O)c(C(=O)OCC)cc1C#N`, the inhibition is 48.3% (active).
For `COc1cc2c(C(=O)N3CCN(C)CC3)c(CSc3ccccc3)n(C)c2cc1Br`, the inhibition was -4.81%.
With `O=C(NC(=S)Nc1cccc2c(O)cccc12)c1cccc(Br)c1` the figure was 41.4% (active); with `COc1ccc(C(=O)NC(C)Cn2nc(C)cc2C)cc1OC1CCN(C(C)=O)CC1` (stereo unspecified), 8.35%.
As for `Cc1cc2c(=O)n(CC(=O)NCC(=O)Nc3ccc(C(C)C)cc3)cnc2s1`, the figure is -0.0427%.
With `COCCNC(=O)c1ccc(N2CCC3(CC2)OCCO3)c([N+](=O)[O-])c1` the figure was -6.38%.
With `C=CCNC(=S)N1CCN(CCN=Cc2c(C)[nH]n(-c3ccc([N+](=O)[O-])cc3)c2=O)CC1`, the inhibition is -5.99%.
As for `CCOC(=O)C1=NNC2(c3ccc(Cl)cc3)C(=O)N(c3cc(C)cc(C)c3)C(=O)C12` (stereo unspecified), the figure is 14.5%; as for `Cc1nc2nc(CSc3nc4ccccc4s3)cc(=O)n2[nH]1`, 31.9% (active).
For the molecule `N/C(=N\OC(=O)Nc1ccccc1)c1ccno1`, the inhibition was 11.3%.
With `O=C(NC(c1ccc(-c2ccccc2)cc1)c1cnccn1)C1CCN(CCOc2ccc(Cl)cc2Cl)CC1` (stereo unspecified) the figure was 39.3% (active); with `c1csc(-c2nc(-c3ccncc3)no2)c1`, 47.4% (active); with `Cc1cccc(OCC(=O)Nc2ccccc2F)c1`, 11.3%.
With `CCn1cnc2scc(-c3ccc(C)c(C)c3)c2c1=O` the figure was 9.07%; with `O=C(NCCc1cccc(F)c1)C1CCCN(c2nc3ccccc3s2)C1` (stereo unspecified), 10.3%.
As for `Cc1ccc(OCCNC(=O)CNC(=O)c2ccc(C)c(C)c2)cc1`, the figure is 5.58%; as for `Fc1ccccc1OCCSc1nc2ccccc2o1`, 36.2% (active).
As to `CC(=O)Oc1ccc(C(=O)Nc2nccs2)cc1`, the inhibition was 3.06%.
Consider `COc1ccc(/C=C/C2=CC(C)(C)NC(=S)N2)c(OC)c1`, for which the inhibition was -2.28%.
With `Cc1cc(C(=O)COc2ccccc2[N+](=O)[O-])c(C)n1-c1cccc(S(=O)(=O)N2CCOCC2)c1` the figure was 7.44%; with `CCCCCCCCCCCCN1C(=O)CSC1c1cccnc1` (stereo unspecified), -6.65%; with `NC(=O)C1CCN(C(=O)c2ccc(C(F)(F)F)cc2)CC1`, 1.88%.
With `CN1CCN(c2ccccc2NC(=O)COc2ccc(C3CCCCC3)cc2)CC1` the figure was -4.71%.
As for `COC[C@@H]1NS(=O)(=O)c2ccc(Br)cc2O[C@H]1c1ccccc1`, the figure is 14.6%; as for `CC(C=Cc1ccccc1)=NNS(=O)(=O)c1ccc([N+](=O)[O-])cc1`, 21.6%.

The values above are taken from PubChem BioAssay AID624304 (Sanford-Burnham Center for Chemical Genomics, 2012).
